# According to PubChem BioAssay AID932 (The Scripps Research Institute Molecular Screening Center, 2007):
# The whole screen tested about 200,000 compounds, of which about 5,100 (2.5%) were called active. What follows is part of a selection rich in actives, with near analogues and random picks from the rest. Unmarked numbers belong to inactive results.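 Rule for the calls: active = activation above the screen-wide mean activation plus 3 SD (cut at about 130% in these data); inactive = the rest.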
# Experiment: potentiators of IFN-gamma driven STAT1 reporter – cell-based, HTS, luciferase reporter, primary screen (AID 932);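 note: raw ratio to IFN-gamma control signal so 100% means no change and 0% no light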
# Settings: NIH 3T3 STAT1-luciferase reporter, luminescence, at 5.5 µM, active compounds read high, 100% = IFN-gamma alone, no compound
row,Compound,activation (% of control)
1,CCOC(=O)N/N=C/c1cccnc1,102%
2,CCCCSc1nc2ccccc2[nH]1,121%
3,Cc1cccc(NC(=S)N(CCN(C)C)C(C)c2ccco2)c1 (stereo not given),97.6%
4,Cc1cccc(CSc2nnc(NC(=O)CSc3nnc(C)s3)s2)c1,107%
5,CCn1ccnc1CN1CCCC(C(=O)c2ccc3c4c(cccc24)CC3)C1 (stereo not given),89.5%
6,CN(c1ccc(C(=O)NCCC2=CCCCC2)cc1)S(C)(=O)=O,158% (active)
7,CC(=O)NCC(=O)N1CCCC(C(=O)c2ccc3c4c(cccc24)CC3)C1 (stereo not given),99.2%
8,O=C(COC(=O)Cn1cnc2ccccc21)Nc1cccc2c1C(=O)c1ccccc1C2=O,104%
9,S=C(NCCc1ccccc1)N1CCCCC1,122%
10,Cc1ccc(-c2nn(-c3ccccc3)cc2C(=O)Nc2cccc(S(=O)(=O)N3CCOCC3)c2)cc1,102%
11,CN(C)S(=O)(=O)Oc1ccccc1C(=O)Nc1ccccc1Cl,91.9%
12,Cc1cccc(CSc2ccc(-c3cccs3)nn2)c1,130% (active)
13,O=C(c1cnn(-c2ccc(Cl)cc2)c1)c1ccccc1O,137% (active)
14,COc1ccc(-c2cn(-c3ccc(OC)cc3)c(=S)[nH]2)cc1,110%
15,Cc1ccccc1N(C(=O)Cc1cccs1)C(C(=O)NC1CCCCC1)c1cn(C)nc1C (stereo not given),96.2%
16,COc1cc(NC(=O)c2cccs2)ccc1NC(=O)c1ccccc1Cl,109%
17,Cc1ccc(NC(=O)c2oc3ccccc3c2C)c([N+](=O)[O-])c1,100%
18,Cc1nc(-c2ccccc2)sc1C(=O)/C=C/c1ccccc1,105%
19,Cc1ccc(NC(=O)c2cc(-c3ccc(C)o3)nc3ccccc23)nc1,91.3%
20,CC(=O)Cc1nsc(NC(=O)c2csc3c2CCCC3)n1,102%
21,Cc1ccc(C(=O)NC(=S)Nc2ccccc2C)cc1,130% (active)
22,COc1ccc(C(=O)Nc2ccc(S(=O)(=O)NC(C)C)cc2)cc1,93.8%
23,CN(C)S(=O)(=O)c1ccc(N2CCCC2=O)c([N+](=O)[O-])c1,108%
24,COc1ccc(CCNc2nc(-c3cccc(NC(C)=O)c3)cs2)cc1OC,88.5%
25,Cc1ccc(S(=O)(=O)N2CCC(C(=O)NCC3CCCO3)CC2)cc1 (stereo not given),99.9%

row,Compound,activation (% of control)
1,CCOC(=O)C(C)n1cnc2sc(C)c(C)c2c1=O (stereo not given),105%
2,O=C(c1cccc(C(=O)N2CCc3ccccc32)n1)N1CCc2ccccc21,95.1%
3,Cc1ccnc(NC(=O)c2ccco2)n1,101%
4,COC(=O)CCC(=O)N1CCCC(CO)(Cc2ccccc2)C1 (stereo not given),146% (active)
5,CC(C)(C)NS(=O)(=O)c1ccc(NC(=O)NC2CCCCC2)cc1,103%
6,CCOc1ccc(C(C)=O)cc1COC(=O)c1cnc(Cl)c(Cl)c1,101%
7,Cc1ccsc1C(=O)N/N=C/c1ccc([N+](=O)[O-])cc1,146% (active)
8,COc1ccc(N/N=C2/CCCCC2=O)cc1,105%
9,CC(=O)Nc1ccc(-c2csc(NC(=O)Nc3ccccc3)n2)cc1,95.7%
10,O=C(Nc1cccc(C(F)(F)F)c1)c1cnccn1,110%
11,COc1ccc(Nc2nc(Cl)nc(NCc3ccco3)n2)cc1,104%
12,COc1ccc(-c2csc(NC(=O)CCCc3cccs3)n2)cc1,91.3%
13,O=C(Nc1ccc2nc3n(c(=O)c2c1)CCCCC3)c1ccccc1Cl,101%
14,CC(=O)Nc1cccc(-c2cnc3ccccc3n2)c1,159% (active)
15,CN=c1scc(-c2cc(OC)ccc2OC)n1/N=C/c1c(C)[nH]c2ccccc12,112%
16,COc1cccc(OCC(=O)NNC(=O)c2cnccn2)c1,98.7%
17,c1ccc(Nc2nc(-c3ccncc3)cs2)nc1,193% (active)
18,O=C(/C=C/c1cnc2ccccc2n1)NC1CCCCCC1,142% (active)
19,CCOc1ccc(S(=O)(=O)Nc2ccncc2)c(C)c1C,97%
20,CC1CCCN(c2ccc(C(=O)NCCc3ccccc3)cn2)C1 (stereo not given),147% (active)
21,Clc1ccc(-c2cc(C3CCNCC3)[nH]n2)c(Cl)c1,135% (active)
22,COc1ccc(/C=N/NC(=O)c2cccc(C(F)(F)F)c2)cc1,105%
23,COc1ccc(C2CC(c3cccs3)=Nc3ccccc3S2)cc1OC (stereo not given),106%
24,COc1cc(OC)cc(C(=O)N[C@H](C(=O)Nc2nc3ccccc3[nH]2)C(C)C)c1,96.1%
25,Cn1c(SCc2c(F)cccc2Cl)nnc1-c1cnccn1,130% (active)

row,Compound,activation (% of control)
1,c1ccc(CSc2nnc(-c3ccco3)n2Cc2ccccc2)cc1,144% (active)
2,O=C(NC(CC(=O)N1CCN(c2ccccc2)CC1)c1ccccc1)c1ccccc1Cl (stereo not given),95%
3,COc1cccc(NCCC(=O)c2cccc([N+](=O)[O-])c2)c1,116%
4,c1csc(-c2nc(-c3ccncc3)no2)c1,130% (active)
5,COC(=O)c1cccc([N+](=O)[O-])c1CS(=O)(=O)c1ccc(C)cc1,98.8%
6,COc1cccc(/C(C)=N/Nc2ncc(Cl)cc2Cl)c1,126%
7,Cc1c(C(=O)Nc2cccc(-c3nnc4n3CCCCC4)c2)oc2ccccc12,104%
8,CCOC(=O)c1ccc2c(c1)nc(C)n2CC,130% (active)
9,Cn1cc(CN2CCC(C(O)CCc3ccccc3)CC2)c(-c2ccccc2F)n1 (stereo not given),97.4%
10,N#Cc1c(NC(=O)C2CC(Cl)=CCC2C(=O)O)sc2c1CCCCC2 (stereo not given),103%
11,Cc1nc2ccccc2cc1C(=O)N/N=C/c1ccc([N+](=O)[O-])cc1,93.6%
12,Cc1cc(Oc2ccccc2)nc(N2CCOCC2)n1,100%
13,O=C(NCCSc1ccccc1)c1ccco1,134% (active)
14,Cc1ccc(N(CC(=O)Nc2cccc(N(C)S(C)(=O)=O)c2)S(C)(=O)=O)cc1,92.8%
15,COc1ccc(C(=S)Nc2ccccc2)cc1,118%
16,Cc1ccc(/C=C/C(=O)Nc2ccc([N+](=O)[O-])c(NC(=O)/C=C/c3ccc(C)o3)c2)o1,101%
17,Cc1nc2ccccc2nc(C)c1=NOCc1ccc(Cl)cc1Cl,111%
18,O=C(CSc1nnc(-c2cnccn2)n1Cc1ccco1)c1ccc(Cl)c(Cl)c1,94.7%
19,COc1ccc(Cc2nnc(NC(=O)c3cc(OC)c(OC)c(OC)c3)s2)cc1OC,89.1%
20,O=C(CCCc1ccccc1)NCc1ccccc1,108%
21,Cc1cc(Br)ccc1NC(=O)C1CCCO1 (stereo not given),107%
22,O=C(Nc1cccc(F)c1)c1coc(=O)c(Br)c1,89.3%
23,CCCCN(CC)C(=S)Nc1ccc2nc3n(c(=O)c2c1)CCCCC3,91%
24,CC(=C/c1ccccc1)/C=N/NC(=O)c1cc(C)oc1C,117%
25,CCN(CC)C(=O)C(=O)Nc1cccc(Br)c1,129% (active)

row,Compound,activation (% of control)
1,O=C(Nn1c(-c2ccccc2)nc2ccccc2c1=O)c1ccc([N+](=O)[O-])cc1,95.4%
2,CCn1c(/C=C/Nc2ccccc2)[n+](CC)c2ccc(C(=O)OCC(F)(F)F)cc21,88.3%
3,CCCC(C)C(=O)NCc1ccncc1 (stereo not given),96.3%
4,O=C(Nc1ccccc1)c1ccccc1NC(=O)C(F)(F)F,93.5%
5,Cc1cccc(C)c1NC(=O)C1CCCN1C(=O)OC(C)(C)C (stereo not given),104%
6,Cc1ccc(C(=O)/C=C/Nc2ccc(S(=O)(=O)Nc3onc(C)c3C)cc2)cc1,142% (active)
7,C(=N\Nc1ccc2ccccc2n1)/c1ccc2c(c1)OCO2,35.8%
8,CN(c1ccccc1)S(=O)(=O)c1ccc(Cl)c(C(=O)NCCc2c[nH]c3ccccc23)c1,95%
9,Cc1cc(NS(=O)(=O)c2ccc(NC(=O)c3cccc(OC(F)F)c3)cc2)nc(C)n1,105%
10,COc1ccc(OC)c(Nc2nc(-c3ccc(O)c(O)c3)cs2)c1,102%
11,COc1ccc(C(C(=O)NC2CCCCC2)N(C(=O)Cc2c[nH]c3ccccc23)c2ccccc2)cc1OC (stereo not given),105%
12,CCc1ccc(C2C(C#N)=C(N)N(N(C)C)C3=C2C(=O)CCC3)s1 (stereo not given),105%
13,C#CCOCCOCCOCCNc1nc(N2CCN(C(=O)[C@H](Cc3ccc(O)cc3)n3cc(C(N)CC(C)C)nn3)CC2)nc(N2CCN(C(=O)[C@H](CCC(=O)O)n3cc(C(N)[C@H](C)CC)nn3)CC2)n1 (stereo not given in full),99.5%
14,O=C(OCC#CCSc1nnc(-c2ccncc2)o1)c1sc2ccccc2c1Cl,100%
15,NC(=O)c1ccccc1N=Cc1ccc2ccccc2c1,124%
16,CCc1nnc(NC(=O)Cc2cccs2)s1,98.1%
17,CCOC(=O)C1(CCOc2ccccc2)CCN(C(=O)c2cncs2)CC1,99.2%
18,O=C1CC(c2cccc(Cl)c2)CC(O)=C1C=Nc1ccccc1 (stereo not given),99.6%
19,C=CCSc1nc2ccccc2[nH]1,109%
20,CC1CN/C(=C\C(=O)c2ccc(Br)cc2)C(=O)N1 (stereo not given),172% (active)
21,CCc1cc2c(=O)c(-c3ccc(F)cc3)c(C(F)(F)F)oc2cc1OCC(=O)O,97.7%
22,O=c1c2c(ncn1Cc1ccccc1)nc1n2CCC1,96.7%
23,Cc1ccc(NC(=S)NC(=O)c2ccc(-c3ccccc3)cc2)cc1,98.2%
24,COc1cc(/C=C2/C(=O)ON=C2C)ccc1OCc1ccccc1F,129% (active)
25,Cc1ccc(NC(=S)NCc2ccccc2Cl)c(C)c1,96.8%
